KDM5B inh = KDM5B demethylase inhibition; Q9UGL1; KDM5B demethylase, FDH-coupled NADH fluorescence (FDH is formaldehyde dehydrogenase); AID 1347165; actives 2.6% (n = 220,000); Potency, µM (doses to about 57.7 µM), usual class: inhibitors; active = well fitted inhibition curve with a large enough effect; also: 0% is about no effect; nearly all actives have a fitted effect of over 70% in size
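Here, H3K4me3 peptide (12.5 µM in substrate mix) is demethylated by KDM5BΔAP, 200 nM final, after 10 min compound exposure. Formaldehyde product is coupled through FDH (0.25 U/mL in mix) to NADH fluorescence; 30-min ΔRFU feeds dose-response curves.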
* = called active by the depositor. Only a selection was taken, and hits are over-represented in it overall. Potency is read from the fitted curve at half-maximal effect.

What do the screens show for `O=C(NC[C@H]1Cn2c(-c3ccc(F)cc3)cnc2CO1)NC1CCCCC1`?
KDM5B inh: inactive

Results for Cn1c(=O)[nH]c(=O)c2c1nc(SCCc1ccccc1)n2CC(O)COc1ccccc1 (stereo not drawn) ?
KDM5B inh: inactive

Results for C=C(C)COc1ccc2c(=O)c(Oc3ccc(C(=O)OCC)cc3)coc2c1 ?
KDM5B inh: inactive

What do the screens show for `CCS(=O)(=O)N1CCc2cc(C(=O)CSc3nnc(C)n3C3CC3)ccc21`?
KDM5B inh: inactive

What do the screens show for `NC(=O)c1cn(CC(=O)NCCc2ccccc2F)c2ccccc12`?
KDM5B inh: inactive

What do the screens show for `Clc1ccc(-c2nc(C3CC3)nc3c2CCN(Cc2ccccc2)CC3)cc1`?
KDM5B inh: inactive

How did C=C(C)COc1cccc(C(=O)Nc2ccccc2)c1 do in these assays?
KDM5B inh: inactive

Results for COc1ccc(C2Cn3nnc(-c4nc(-c5ccccc5OC)no4)c3CO2)cc1 (stereo not drawn) ?
KDM5B inh: 28µM*

How did Cc1c(CC(=O)N2CCC(O)(c3ccc(Cl)cc3)CC2)c(=O)oc2cc(O)ccc12 do in these assays?
KDM5B inh: inactive

What do the screens show for `O=C1CCC/C(=N/NS(=O)(=O)c2ccc(Br)cc2)C1`?
KDM5B inh: inactive

Results for Cc1cccc(C)c1-n1nnnc1SCC(=O)NCC1(N2CCOCC2)CCCCC1 ?
KDM5B inh: inactive

How did CC1(C)C2CCC1(C(=O)Nc1ccc(F)c(F)c1)C(=O)C2 (stereo not drawn) do in these assays?
KDM5B inh: inactive

Results for Cc1ccc(-c2nnc3ccc(N4CCCCC4)nn23)nc1 ?
KDM5B inh: 32µM*

How did CC(C)Oc1cccc2c1c(NC(=O)C1CCCO1)nn2Cc1ccccc1 (stereo not drawn) do in these assays?
KDM5B inh: inactive

What do the screens show for `COc1ccccc1N1CCCc2ncc(C(=O)NCCc3c[nH]c4ccccc34)cc21`?
KDM5B inh: 28µM*

What do the screens show for `CC(=O)Nc1ccc(OCC(=O)N2CCc3ccccc3C2)nc1`?
KDM5B inh: inactive

What do the screens show for `Cc1cccc2c1nc1n2[C@@H](CNC(=O)c2ccc(F)cc2)COC1`?
KDM5B inh: inactive

What do the screens show for `CN(C)C[C@@H]1CN(c2ccncn2)C[C@H]1NC(=O)c1ccc(F)cc1Cl`?
KDM5B inh: inactive

Results for NC(=O)CCS(=O)(=O)CCN1CCCC1c1cccc(Cl)c1 (stereo not drawn) ?
KDM5B inh: inactive

What do the screens show for `O=C(O)CCC(=O)N1CCC(N(Cc2ccccc2)C2CCOCC2)CC1`?
KDM5B inh: inactive

How did Clc1cccc(CN2CC(CNc3cccnc3)C3(C2)CN(c2ccccc2)C3)c1 (stereo not drawn) do in these assays?
KDM5B inh: 32µM*

What do the screens show for `Cc1c(CC(=O)NCCCn2ccnc2)c(=O)oc2cc(O)ccc12`?
KDM5B inh: inactive

How did Cc1ccc(-c2nc(C3CC(=O)N(c4ccc(F)c(Cl)c4)C3)no2)cc1C (stereo not drawn) do in these assays?
KDM5B inh: inactive

How did Cn1cc(-c2cc(=O)c3ccnc(NCc4ccc5c(c4)OCO5)c3o2)cn1 do in these assays?
KDM5B inh: 32µM*

How did O=C(NCCc1cccc(F)c1)C1CCCC1 do in these assays?
KDM5B inh: inactive

Results for O=C(Cn1ccc2ccc(F)cc21)Nc1nnc(C2CCCCC2)s1 ?
KDM5B inh: inactive

How did Cc1ccc(C(=O)N2CCC(N3CCCC3=O)CC2)cc1 do in these assays?
KDM5B inh: inactive

How did CN(Cc1ccccc1)C(=O)COC(=O)c1ccccc1-c1nc2ccccc2s1 do in these assays?
KDM5B inh: inactive

Results for Fc1cnc(N2CCCC(OCc3cccnc3)C2)nc1N1CCOCC1 (stereo not drawn) ?
KDM5B inh: 28µM*

Results for CCCNC(=O)CNC(=O)c1nn(-c2ccccc2)c(=O)c2ccccc12 ?
KDM5B inh: inactive

Results for Cc1ccc(OCC(=O)NCC2Cn3cccc3C(=O)N2C)cc1 (stereo not drawn) ?
KDM5B inh: inactive

What do the screens show for `COc1ccc2cc(CN(C)C(=O)CNC(=O)c3ccc(Cl)c(Cl)c3)ccc2c1`?
KDM5B inh: inactive

How did Cn1c(CNc2cccc(Br)c2)c(C#N)c2ccccc21 do in these assays?
KDM5B inh: inactive

What do the screens show for `COc1ccc(C(=O)Nc2ccnn2Cc2cccs2)cc1S(=O)(=O)N(C)Cc1ccccc1`?
KDM5B inh: inactive

Results for CCc1ccc(Nc2nc(-c3ccc4c(c3)CC(=O)N4)cs2)cc1 ?
KDM5B inh: inactive

Results for Cc1ccc(-c2cc3c(=O)n(CCNC(=O)c4ccco4)ccn3n2)c(C)c1 ?
KDM5B inh: inactive

How did CC(C)c1ccc(NC(=S)NCc2ccc(F)cc2)cc1 do in these assays?
KDM5B inh: inactive

What do the screens show for `CCN(CC)CCNC(=O)c1ccc(NC(=O)Cc2cccc(C(F)(F)F)c2)cc1`?
KDM5B inh: inactive

Results for CCOC(=O)Cc1cc(=O)n2[nH]c(NCc3ccc(OC)cc3)nc2n1 ?
KDM5B inh: inactive

What do the screens show for `COc1ccc(CCc2nc3nccc(-c4ccco4)n3n2)cc1OC`?
KDM5B inh: inactive

How did CCOC(=O)CNC(=O)c1ccccc1OCC do in these assays?
KDM5B inh: inactive

What do the screens show for `CCNc1c(NC(=O)c2cc(Br)ccc2OC)c(=O)oc2ccccc12`?
KDM5B inh: inactive

Results for COCCNC(=O)c1ccc(OC2CCN(Cc3ccc(C)s3)CC2)c(Cl)c1 ?
KDM5B inh: inactive

How did NC(=O)C1(c2ccccc2)CC1c1ccccc1 (stereo not drawn) do in these assays?
KDM5B inh: inactive

What do the screens show for `COc1cc(C(=O)NCc2nc(C)cs2)ccc1OC1CCN(C(C)=O)CC1`?
KDM5B inh: inactive

How did COc1ccc2c(COC(=O)c3ccc4ccccc4c3O)cc(=O)oc2c1 do in these assays?
KDM5B inh: inactive

How did NC(=O)CCN1CCN(S(=O)(=O)c2ccc(F)c(F)c2)CC1 do in these assays?
KDM5B inh: inactive

How did Cc1ccc(C2CCCN2Cc2nc(-c3cccs3)no2)cc1 (stereo not drawn) do in these assays?
KDM5B inh: inactive

What do the screens show for `Cc1ccc(C(=O)NCc2ccc(N3CCN(C)CC3)nc2)o1`?
KDM5B inh: inactive

What do the screens show for `O=C(NCCN1CCCC1)c1cc2cn(C3CC3)cc2s1`?
KDM5B inh: 10µM*

What do the screens show for `CC(C)(C)CC(=O)N[C@H]1C[C@H]2C(=O)Nc3ccccc3C(=O)N2C1`?
KDM5B inh: inactive

What do the screens show for `CCCc1cc(C(=O)N[C@H]2CCOC[C@H]2C2CCOCC2)cs1`?
KDM5B inh: inactive

How did NCc1ccc(CN2CCCCC2)cc1 do in these assays?
KDM5B inh: inactive

What do the screens show for `CNC(=O)c1cc2cc(-c3c(C)noc3C)nc(-c3ccccc3C)c2o1`?
KDM5B inh: 35µM*

How did COc1ccc(-c2noc(-c3ccc(N4CCCOCC4)nc3)n2)cc1 do in these assays?
KDM5B inh: 32µM*

How did Cc1ccc(CN2CCC3(CC2)CCN(Cc2ccco2)CC3CO)s1 (stereo not drawn) do in these assays?
KDM5B inh: inactive

Results for O=C(c1ccncc1)N1CCc2nc3cc(-c4ccccc4Cl)[nH]n3c(=O)c2C1 ?
KDM5B inh: 16µM*

Results for CC(C)(C)n1nnnc1SCc1coc(-c2ccccc2)n1 ?
KDM5B inh: inactive

Compound activity from PubChem BioAssay.
